Assay results reported in PubChem BioAssay (Tox21).
Records with an inconclusive call do not appear. The source made the active and inactive calls. Unless noted, the call rests on the fitted dose curve.

Tests used:
[1] = qHTS assay to identify small molecule antagonists of the estrogen related receptor signaling pathway with the pleiotropic PPARgamma coactivator (PGC) from Tox21 10K library - cell viability counter screen (AID 1224840; active means well fitted cell-killing curve with a large enough effect in the repeat runs, not every such curve was filed as active; further: nearly all actives have a fitted effect of over 40% in size)
In short: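 Following seeding of 2,000 PGC/ERR cells/well and 6 hours' incubation, test compounds were delivered in DMSO. The plates then sat 17.5 hours at 37 C before a fluorogenic live-cell protease reagent (CellTiter-Fluor) was read after 30 min.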

[2] = qHTS assay to identify small molecule antagonists of the estrogen related receptor signaling pathway with the pleiotropic PPARgamma coactivator (PGC) from Tox21 10K library (AID 1224841; call rule not given here; further: actives are mostly falling curves and most rising ones were filed inactive; nearly all actives have a fitted effect of over 50% in size)
In short: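 qHTS antagonist format: PGC/ERR cells, 2k/well, compound in DMSO by pin transfer after 6 h attachment, 18 h treatment at 37 C, One-Glo luminescence read at 30 min.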

[3] = qHTS assay to identify small molecule agonists of the estrogen related receptor signaling pathway with the pleiotropic PPARgamma coactivator (PGC) from Tox21 10K library (AID 1224842; active means well fitted curve in the direction sought with a large enough effect in the repeat runs; an effect the other way counts as inactive or inconclusive; further: nearly all actives have a fitted effect of over 15% in size)
In short: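 Luminescence from One-Glo (30 min, room temperature) measured after PGC/ERR cells had 18 h at 37 C with pinned compound (23 nL in DMSO). Cells had been seeded at 2,000 per well and pre-incubated 6 h.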

[4] = qHTS assay to identify small molecule agonists of the hypoxia (HIF-1) signaling pathway - cell viability counter screen (AID 1224844); further: nearly all actives have a fitted effect of over 50% in size
In short: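 Cells (HRE-bla ME-180, 2,000 per well) sat 5 hrs at 37C, got compound for 17 hrs, were read for CCF4-AM FRET, and were finally lysed with CellTiter-Glo for a 30 min room-temperature luminescence read.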

[5] = qHTS assay to identify small molecule agonists of H2AX (AID 1224845; active means well fitted activation curve with a large enough effect in the signal ratio in the repeat runs, not every such curve was filed as active; the % refers to the signal ratio)
In short: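 Phospho-H2AX Ser139 measured by HTRF (ex 320 nm; em 665 and 620 nm) after 24 hr antibody incubation. Compounds, 15 concentrations, 0.76% DMSO, were applied to CHO-K1 cells for 3hr at 37C before lysis.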

[6] = qHTS assay to identify small molecule antagonists of the estrogen related receptor (ERR) signaling pathway from Tox21 library (AID 1224848; active means well fitted curve in the direction sought with a large enough effect in the repeat runs; an effect the other way counts as inactive or inconclusive; further: nearly all actives have a fitted effect of over 50% in size)
In short: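 Reading was by luminescence 30 min after ONE-Glo addition. Before that, ERR cells at 2,000 per well had rested 6 h at 37 C/5% CO2 and then received pin-tooled compounds in DMSO for 18 h at 37 C.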

[7] = qHTS assay to identify small molecule agonists of the estrogen related receptor (ERR) signaling pathway from Tox21 library (AID 1224849); conditions: ERR reporter cell line, ONE-Glo luciferase, 18 h; at 92.4 µM (top of the series) unless noted; further: nearly all actives have a fitted effect of over 15% in size
In short: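 Screening used an NTP-provided ERR luciferase cell line. Compounds in DMSO were added 6 h after seeding and left 18 h at 37 C before a 30 min ONE-Glo step and luminescence reading.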

[8] = biological target: Thyrotropin receptor (Homo sapiens) (UniProt P16473); test: qHTS assay to identify small molecule agonists of the thyroid stimulating hormone receptor (TSHR) signaling pathway (AID 1224843); further: nearly all actives have a fitted effect of over 45% in size
Thyrotropin receptor (Homo sapiens), sequence (P16473 whole entry, looked up): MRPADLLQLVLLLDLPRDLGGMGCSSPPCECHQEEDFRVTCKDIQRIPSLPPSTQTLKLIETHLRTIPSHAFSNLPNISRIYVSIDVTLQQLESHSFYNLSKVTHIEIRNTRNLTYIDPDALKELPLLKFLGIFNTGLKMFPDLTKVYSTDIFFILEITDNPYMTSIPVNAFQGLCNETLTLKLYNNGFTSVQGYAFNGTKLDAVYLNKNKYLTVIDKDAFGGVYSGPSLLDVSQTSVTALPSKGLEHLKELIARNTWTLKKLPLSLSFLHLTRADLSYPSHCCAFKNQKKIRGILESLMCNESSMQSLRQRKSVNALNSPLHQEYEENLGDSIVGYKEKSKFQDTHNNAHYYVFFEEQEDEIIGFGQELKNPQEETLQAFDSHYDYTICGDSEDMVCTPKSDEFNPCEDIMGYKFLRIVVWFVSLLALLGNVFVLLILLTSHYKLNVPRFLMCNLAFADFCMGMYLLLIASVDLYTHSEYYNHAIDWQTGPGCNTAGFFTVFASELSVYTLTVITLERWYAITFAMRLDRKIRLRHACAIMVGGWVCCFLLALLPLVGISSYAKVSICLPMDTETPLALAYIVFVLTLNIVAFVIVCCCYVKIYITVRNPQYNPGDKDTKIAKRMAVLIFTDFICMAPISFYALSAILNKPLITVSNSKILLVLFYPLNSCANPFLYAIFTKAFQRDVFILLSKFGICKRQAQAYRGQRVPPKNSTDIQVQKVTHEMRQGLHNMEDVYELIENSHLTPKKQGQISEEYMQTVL
In short: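 HEK293 cells stably bearing the thyrotropin receptor were plated at 800 cells/well and challenged with compound (30 min, RT). Accumulated cAMP was quantified via cAMP-d2 competing for cryptate-tagged antibody.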

[9] = qHTS assay to identify small molecule agonists of H2AX - cell viability counter screen (AID 1224847);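 further: wild-type CHO-K1 cells; top concentration of the series differs between compounds; nearly all actives have a fitted effect of over 30% in size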
In short: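 CHO-K1 wt, 1000 cells/well, o/n 37C; cpds 15 conc, 3 h 37C, 0.76% DMSO; CellTiter-Glo, 30 min RT, luminescence.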

[10] = qHTS assay to identify small molecule agonists of the hypoxia (HIF-1) signaling pathway (AID 1224846; active means well fitted activation curve with a large enough effect in the signal ratio in the repeat runs, not every such curve was filed as active; the % refers to the signal ratio)
In short: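 A low-serum medium (0.5% dialyzed FBS) holding 2,000 HRE-bla ME-180 cells per well is preincubated for 5 hrs, dosed with compounds by pintool, and kept a further 17 hrs at 37C, 5% CO2 before CCF4-AM FRET detection of beta-lactamase.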
On the % scale 0 is the no-effect control and ±100 the full control effect.

O=C(O)CCC(=O)Nc1ccc(S(=O)(=O)Nc2nccs2)cc1
inactive: outcome [1] | Potency [2] | Potency [3] | outcome [4] | outcome [5] | outcome [6] | activity change, positive = activation [7] 8.26% [at 42.5 µM]

CC/C=C\CCCCCCCCCCOC(C)=O
inactive: outcome [1] | Potency [2] | Potency [3] | Potency [8] | outcome [5] | outcome [9] | outcome [6] | activity change, positive = activation [7] 0.807%

C=CCCCCCCCCCCCCCC
inactive: viability change, negative = cytotoxic [1] 2.94% [at 19 µM] | activation [3] -5.23% [at 19 µM] | activation [8] 2.45% [at 19 µM] | activity change, negative = cytotoxicity [4] -3.81% [at 15.8 µM] | activation (H2AX phosphorylation) [5] -0.234% [at 31.6 µM] | activation [10] -0.445% [at 15.8 µM] | activity change, negative = cytotoxicity [9] 0.186% [at 31.6 µM] | activity, negative = inhibition [6] 3.1% [at 19 µM] | activity change, positive = activation [7] 1.6% [at 19 µM]

BrCCOc1ccccc1
inactive: outcome [1] | Potency [2] | Potency [3] | outcome [4] | outcome [5] | outcome [10] | outcome [9] | outcome [6]

C=C(C)C(=O)OCCOC1CC2CC1C1C=CCC21 (stereo unspecified)
inactive: outcome [1] | Potency [2] | Potency [3] | outcome [4] | outcome [5] | outcome [10] | outcome [9] | outcome [6]

O=C[C@@H](O)[C@H](O)[C@H](O)CO
inactive: outcome [1] | Potency [8] | outcome [4] | outcome [5] | outcome [10]

Cc1ccc(S(=O)(=O)NC(=O)NN2CC3CCCC3C2)cc1 (stereo unspecified)
inactive: outcome [1] | Potency [8] | outcome [4] | outcome [5]

COc1cc(C(=O)NC2CCCNC2)cc(OC)c1OC (stereo unspecified)
inactive: outcome [1] | Potency [8] | outcome [4] | outcome [5] | outcome [10]

CC(=O)O[C@@H]1CC2C3CCc4cc(OC(=O)c5ccccc5)ccc4C3CCC2(C)[C@H]1OC(C)=O (stereo partly specified)
inactive: outcome [1] | Potency [8] | outcome [4] | outcome [5] | outcome [10]

CCCCN(CCCC)CCCCCCN(CCCC)CCCC
inactive: outcome [1] | Potency [8] | outcome [4] | outcome [5] | outcome [10] | outcome [9]

Cc1cccc(N)n1
inactive: outcome [1] | Potency [8] | outcome [4] | outcome [5] | outcome [10] | outcome [9]

CN(C)CCC[C@@]1(c2ccc(F)cc2)OCc2cc(C#N)ccc21
inactive: outcome [1] | Potency [3] | Potency [8] | outcome [4] | outcome [5] | outcome [9] | outcome [6] | activity change, positive = activation [7] -3.55% [at 42.5 µM]

CCCC(=O)C(CC)Sc1ccoc1C (stereo unspecified)
inactive: outcome [1] | Potency [8] | outcome [4] | outcome [5] | outcome [10]

C=CC(C)(CCC=C(C)C)OC(=O)C(C)C (stereo unspecified)
inactive: outcome [1] | Potency [8] | outcome [4] | outcome [5] | outcome [10]

O=C1CC2(CCCC2)CC(=O)N1CCNCC1COc2ccccc2O1 (stereo unspecified)
inactive: outcome [1] | Potency [8] | outcome [4] | outcome [5]

CCCCCCCCC1CO1 (stereo unspecified)
inactive: outcome [1] | Potency [8] | outcome [4] | outcome [5] | outcome [10]

N=C(N)N1CCc2ccccc2C1
inactive: viability change, negative = cytotoxic [1] -0.866% [at 8.39 µM] | activation [3] 0.335% [at 8.39 µM] | activation [8] -1.09% [at 8.39 µM] | activity change, negative = cytotoxicity [4] 5.71% [at 6.97 µM] | activation (H2AX phosphorylation) [5] 0.461% [at 14 µM] | activity change, negative = cytotoxicity [9] 1.46% [at 14 µM] | activity, negative = inhibition [6] 3.19% [at 8.39 µM] | activity change, positive = activation [7] 1.78% [at 8.39 µM]
